SW480 rereplic: A quantitative high throughput screen for small molecules that induce DNA re-replication in SW480 colon adenocarcinoma cells. SW480 DNA re-replication, Hoechst DNA content imaging, 48 h. Potency, µM (series often up to 46.1 µM), usual class: activators. 340,000 tested, 1.8% active; further: nearly all actives have a fitted effect of over 55% in size
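Quantitative HTS format with DMSO vehicle controls; 48 hr drug incubation at 37 C, then 40 min Hoechst staining and scanning imager measurement at 405 nm excitation.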
IL1B secr inh: qHTS for Inhibitors of Inflammasome Signaling: IL-1-beta AlphaLISA Primary Screen | THP-1 LPS/ATP IL-1B secretion, AlphaLISA, 16 h; stronger effect = lower value | activity change, % at 57.5 µM | 360,000 tested, 4.7% active | AID 743279, 2014; in the data active means activity change below about -50%; inconclusive means mostly about -30% to -49%
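Secreted IL-1B measured by AlphaLISA bead assay after 16 h compound exposure of THP-1 cells; compounds (final up to 57.5 uM) added 1 h before LPS (250 ng/mL) and ATP (1.25 mM) stimulation; lower signal means less secretion.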
MCF10A rereplic: A quantitative high throughput screen for small molecules that induce DNA re-replication in MCF 10a normal breast cells. MCF 10A DNA re-replication, Hoechst nuclear intensity, 48 h. Potency, µM (highest dose often 46.1 µM), hits mostly activators. 350,000 tested, 2.9% active; further: nearly all actives have a fitted effect of over 50% in size
PINK1 modulator: A Quantitative High throughput Screen to Identify Chemical Modulators of PINK1 Expression; PINK1 immunofluorescence, high-content cytometry, 24 h; Potency, µM (series often up to 76.6 µM), actives largely listed as activators; 410,000 tested, 0.2% active; active means well fitted activation curve with a large enough effect; inconclusive means small, poorly fitted or top-dose-only effect; cell line not stated here; further: nearly all actives have a fitted effect of over 65% in size
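Cells are seeded, rested 12 hours, then given compound at five concentrations or DMSO for 24 hours. After fixation, blocking and antibody staining, PINK1 amount and mitochondrial localization are scored; CCCP serves as control.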
ATXN2 expr inh: Primary qHTS for Inhibitors of ATXN expression; HEK-293 ATXN2-luciferase reporter, luminescence, 24 h; Potency, µM (series often up to 57 µM), most hits filed as inhibitors; 360,000 tested, 0.72% active; AID 1745845, 2022; further: nearly all actives have a fitted effect of over 55% in size
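ATXN2-luciferase reporter cells (luciferase flanked by upstream and downstream ATXN2 gene portions) were treated 24 h at 37 °C with compounds at up to 57 uM. SteadyGlo luminescence gave expression; GF-AFC fluorescence gave viability.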
ATXN viability: Viability Counterscreen for Primary qHTS for Inhibitors of ATXN expression. S2 cells (HEK-293 line with an ATXN2-luciferase reporter) viability, CellTiter-Fluor protease fluorescence, 24 h. Potency, µM (doses to about 56.7 µM), most hits filed as cytotoxic. 400,000 tested, 0.49% active; further: nearly all actives have a fitted effect of over 40% in size
Numbers stand for hits; n = inactive; u = inconclusive; x = not tested or not shown; [ ] = remark or other dose. A selection: hits, their analogues and other compounds. The true share with any hit is near 7.1%. Unless noted, the call rests on the fitted dose curve; in most records, active means well fitted curve in the direction sought with a large enough effect; inconclusive means small, poorly fitted or top-dose-only effect, or another doubt; inactive means no such curve, though single readings can be large; an effect the other way counts as inactive or inconclusive.

SMILES | SW480 rereplic | IL1B secr inh | MCF10A rereplic | PINK1 modulator | ATXN2 expr inh | ATXN viability
CC1(C)Cc2c(sc3ncnc(NNC(=S)NCc4ccccc4)c23)CO1 | 3.7µM | n | 3.3µM | n | x | u
CCN(CCO)Cc1csc2ccc(C(C)(C)C)cc12 | n | -57 | n | n | n | u
Cc1ccccc1NC(=O)c1sc2nc[nH]c(=O)c2c1C | n | n | n | x | n | n
CCC(C)NC(=O)c1cc2cc(S(=O)(=O)N3CCCCC3)ccc2n1C (configuration not stated) | x | x | x | n | x | x
CCOc1cc(/C=C(/C#N)c2nc3ccccc3[nH]2)ccc1OCc1ccc(C(=O)O)o1 | n | n | n | n | n | n
CCOC(=O)/C=c1\s/c(=C\c2ccc(C)cc2)c(=O)n1CC(=O)NCc1ccco1 | u | n | u | n | n | n
Cc1cc(SCC(=O)Nc2cccc(S(=O)(=O)NC3=NCCCCC3)c2)c(C)cc1Br | n | -64 | u | n | u | n
COc1ccccc1[C@H]1C(c2ccccc2)=NN(c2ccccc2)[C@@H]1CO | 13µM | n | 1.84µM | n | n | x
O=C(Nc1ccccc1N1CCCC1)C1CCN(C(=O)c2ccc(Cl)cc2)CC1 | n | u | n | n | n | n
CCOc1ccc(NC(=O)Cn2cc(C(=O)c3ccc(OCC)cc3)c(=O)c3cc4c(cc32)OCCO4)cc1 | x | x | x | n | n | n
CCCCC(=O)N1C/C=C\C(c2ccc(OC)cc2)N(Cc2ccc(F)cc2)C(=O)[C@H]1Cc1ccccc1 (some centres not stated) | 3.7µM | n | u | n | u | u
Cc1ccc(C)c(-n2c3nc(=O)n(C)c(=O)c-3cc3ccccc32)c1 | n | n | 15µM | n | x | x
COC(=O)c1ccccc1-c1cc(C)cc2c1OC(CNC(=O)c1occc1C)C2 (configuration not stated) | x | x | x | n | x | n
O=[N+]([O-])c1ccc(/C=N/N=C/c2ccc([N+](=O)[O-])o2)o1 | n | -101.2 | 2.59µM | n | 16.8µM | u
CC1=NNC(=O)/C1=C\c1cn(-c2ccccc2)nc1-c1ccccc1 | n | -104 | 3.7µM | n | u | 27µM
CCC(C(=O)Nc1cc(C(F)(F)F)ccc1Cl)n1nc(C)c2sc3ccccc3c2c1=O (configuration not stated) | x | x | x | n | x | x
COc1ccc(-c2nc3c(c(SCC(=O)Nc4cccc(O)c4)n2)Cc2c(CO)cnc(C)c2O3)cc1 | n | n | n | n | n | n
CC(C)N1CCc2c(sc(NC(=O)Cc3ccccc3)c2C(N)=O)C1 | n | u | n | n | n | n
COc1ccc(OC)c(NC2=C(Cl)C(=O)N(Cc3ccccc3)C2=O)c1 | n | -164.8 | u | n | n | n
CC1=CN2C(=N)/C(=C/c3ccc(Sc4ccc(Cl)cc4)o3)C(=O)N=C2S1 | n | -68.7 | u | n | n | n
CC[C@@H](C(=O)[C@@H](C)[C@@H](O)[C@H](C)CCc1ccc(C)c(O)c1C(=O)O)[C@H]1O[C@](CC)([C@H]2CC[C@](O)(CC)[C@H](C)O2)C[C@@H]1C | u | -92 | u | n | 20µM | 13µM
Cc1ccc(N=N/C(=C\O)C(=O)c2ccncc2)cc1 | n | n | u | n | n | n
Cc1nn(-c2ccccc2)c2sc(C(=O)NNC(=O)COc3cccc4ccccc34)cc12 | u | n | 23µM | n | u | u
Cc1cccc(NC(=S)N2CCN(c3cc(C)ccc3C)CC2)c1 | n | n | n | n | n | n
COc1ccc(-c2cc(C(=O)OCC(=O)c3ccc(C)c([N+](=O)[O-])c3)c3ccccc3n2)cc1 | n | -55.3 | n | n | n | n
SMILES | SW480 rereplic | IL1B secr inh | MCF10A rereplic | PINK1 modulator | ATXN2 expr inh | ATXN viability
Oc1ccc(NCc2ccccc2OCc2ccccc2)cc1 | 15µM | -74 | 23µM | u | u | x
Nc1nc(Sc2c([N+](=O)[O-])cc(C(F)(F)F)cc2[N+](=O)[O-])n[nH]1 | u | -100 | u | n | n | n
Cc1ccc(NC(=O)N2CCCCCC2)cc1C | n | n | n | n | n | n
COc1ccc(C(=O)NC2CCCCC2)cc1OC1CCN(C(C)C)CC1 | n | n | n | n | n | n
O=C(CSc1ncnc2c1nnn2Cc1ccccc1F)NCC1CCCO1 (configuration not stated) | n | -90 | u | n | n | n
O=C(Nc1cccc(Cl)c1)c1cccc(Oc2ccc([N+](=O)[O-])cc2Cl)c1 | 4.11µM | -59.4 | u | u | x | u
COc1cc(C(=O)Nc2nc3ccccc3s2)ccc1OCc1c(C)noc1C | 16µM | n | u | n | n | n
Cc1ccc(C(=O)NCCN2C3=NC[C@@H](Cc4ccccc4)N3C[C@H]2Cc2ccc(O)cc2)cc1Br | n | n | n | n | 25µM | u
C[C@@H](CN1C2=NC[C@H](Cc3ccc(O)cc3)N2C[C@H]1Cc1ccc(O)cc1)NC(=O)CCC1CCCCC1 | n | n | n | n | n | n
O=C(N/N=C/C(Cl)=C/c1ccccc1)c1ccco1 | n | n | n | n | n | n
CC(C)Oc1cccc(C(=O)C2CCCN(C(=O)c3cc(C4CC4)[nH]n3)C2)c1 (configuration not stated) | n | n | n | n | n | n
CCOc1c(Br)cc(CNC2CCCCCCC2)cc1OC | u | -94 | 10µM | n | x | u
CCC[n+]1c2ccccc2cc2ccccc21 | 12µM | -99 | 13µM | n | n | n
COc1cccc(/C=N/NC(=O)c2cc3c(OC)c(OC)ccc3[nH]2)c1OC | 23.1µM | n | u | n | x | u
CCN1C(=O)/C(=C2/Sc3ccccc3N2CC)S/C1=N\c1ncn[nH]1 | n | -55 | u | n | u | x
CC1CCN(C(=O)c2ccc(NC(=O)c3ccccc3)cc2)CC1 | n | n | n | n | n | n
OC(c1cccc(F)c1)c1ncc(-c2ccc(C(F)(F)F)cc2)[nH]1 (configuration not stated) | x | n | x | n | n | u
COc1ccc(S(=O)(=O)c2cn(C)c3cc(N4CCCC4)c(F)cc3c2=O)cc1 | x | x | x | n | x | x
CC1=CC(=O)C=C(C)C1=NOS(=O)(=O)c1ccccc1 | 7.3µM | -118 | 7.3µM | n | u | u
NCCCC(N)CC(=O)NCC1NC(=O)C(CO)NC(=O)C(N)CNC(=O)C(C2CCN=C(N)N2)NC(=O)C(=CNC(N)=O)NC1=O (configuration not stated) | x | x | x | x | n[0.709 µM] | n[0.575 µM]
CCCCS/C(N)=N/N=C/c1ccccc1O | u | n | u | n | n | u
COc1cc(C(=O)N2CCN(c3ccc(Nc4ccccc4)nn3)CC2)cc(OC)c1OC | x | x | x | n | x | x
CCOC(=O)Cn1nnnc1C(CC)N(Cc1ccccc1)Cc1cc2cc(C)ccc2[nH]c1=O (configuration not stated) | n | n | n | n | n | n

Compound activity deposited in PubChem by National Center for Advancing Translational Sciences (NCATS).
